GC-B act: GC-B (human) receptor activation. P20594. HEK293-GC-B cells, CNP EC30, cGMP TR-FRET; 0% at EC30 CNP, 100% saturating CNP. activation, % at 10 µM. actives 0.11% (n = 370,000);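 active means activation at 10 µM reaching about 35% in either raw or pattern-adjusted values, limit read from the data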
APOBEC3A inh: human APOBEC3A DNA deaminase inhibition; recombinant A3A, FAM/TAMRA ssDNA deamination fluorescence; inhibition, % at 20 µM; P31941; actives 0.41% (n = 330,000); AID 493011;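 active means at least 40% inhibition at 20 µM here, with at most 30% in a related deaminase screen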;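 further: plate controls were A3A with DMSO for no effect and wells lacking A3A enzyme for full effect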
Target sequence (P31941 whole entry, looked up): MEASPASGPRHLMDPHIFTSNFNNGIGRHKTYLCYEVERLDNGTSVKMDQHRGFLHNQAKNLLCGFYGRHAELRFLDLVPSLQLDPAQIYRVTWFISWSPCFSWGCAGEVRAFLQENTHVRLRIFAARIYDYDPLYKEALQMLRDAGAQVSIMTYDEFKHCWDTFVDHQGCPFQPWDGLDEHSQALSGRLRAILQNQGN
GC-A act: GC-A (human) enzyme activation | HEK293 GC-A cells, cGMP TR-FRET, EC30 ANP; 0% at EC30 ANP, 100% saturating ANP | activation, % at 10 µM | actives 0.14% (n = 370,000) | AID 1671463; in the data active means activation above about 40%
APOBEC3G inh: APOBEC3G (human) deaminase inhibition | Q9HC16 | recombinant A3G, ssDNA deamination FAM/TAMRA fluorescence | inhibition, % at 20 µM | actives 0.28% (n = 330,000);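 active means inhibition of at least 40% at 20 µM, with no more than 30% in the related APOBEC3A deaminase screen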;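 further: plate controls were DMSO wells with A3G for no effect and wells lacking A3G enzyme for full effect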
Target sequence (Q9HC16 whole entry, looked up): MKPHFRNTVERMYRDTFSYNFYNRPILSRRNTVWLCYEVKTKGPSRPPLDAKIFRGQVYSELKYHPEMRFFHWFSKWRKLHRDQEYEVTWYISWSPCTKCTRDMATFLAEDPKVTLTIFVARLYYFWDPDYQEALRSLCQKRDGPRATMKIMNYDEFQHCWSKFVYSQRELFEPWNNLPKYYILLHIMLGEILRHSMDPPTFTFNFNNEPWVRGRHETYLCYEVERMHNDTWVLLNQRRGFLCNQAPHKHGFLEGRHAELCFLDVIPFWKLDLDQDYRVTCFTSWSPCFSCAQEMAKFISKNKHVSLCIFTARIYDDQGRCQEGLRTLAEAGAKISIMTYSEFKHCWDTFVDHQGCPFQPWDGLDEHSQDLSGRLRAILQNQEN
Neddylation inh: blocks human cullin neddylation | P61081+Q13564 | TR-FRET cullin neddylation, biochemical | inhibition, % at 25 µM | actives 0.58% (n = 360,000) | AID 651699; in the data active means inhibition above about 36%
PfG6PD inh: PfG6PD (Plasmodium falciparum) enzyme inhibition; AID 504690; actives 0.78% (n = 350,000); inhibition, % at 20 µM; PfGluPho enzyme, NADPH resazurin-diaphorase fluorescence;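 active means inhibition reaching at least a set limit at 20 µM in the primary screen, cut at about 59% in these data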;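 further: 0% = DMSO wells with substrate and 100% = DMSO wells lacking glucose-6-phosphate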
Neddyl inh conf: confirmation of human cullin neddylation inhibitors. calls only at 25 µM. TR-FRET cullin neddylation biochemical assay. AID 652217. actives 13% (n = 1,800). shares compounds with Neddylation inh; in the data active means inhibition above about 40%;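 further: neddylation substrate is the cullin 1 ring ligase complex with SKP2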
* hit, by the source's call; i = inactive; / = no result given; + = active, no number. Only some compounds are listed: those with a hit (about 2% of all), similar ones and a draw of the others.

SMILES | GC-B act | APOBEC3A inh | GC-A act | APOBEC3G inh | Neddylation inh | PfG6PD inh | Neddyl inh conf
Cc1nc2ccc(NC(=O)c3cc(S(=O)(=O)N4CCOCC4)ccc3C)cc2s1 | 3.8 | 2.3 | 1.9 | -3.9 | 1.0 | 3.7 | /
CCc1ccccc1Cn1c(=O)oc2cccnc21 | 0.2 | 3.0 | 6.4 | -0.7 | 48.5* | -10.9 | i
CN(c1ccccc1)S(=O)(=O)c1cccc(NC(=O)C2=NN(c3ccccc3)C(=O)CC2)c1 | -3.7 | 1.1 | -2.1 | -4.3 | 45.3* | 13.3 | i
CCC(=O)Nc1cc(-c2nn(C)c(=O)c3ccccc23)ccc1N1CCCCC1 | 2.0 | 0.1 | 4.7 | 1.4 | 37.9* | 6.1 | i
C=C1CCN(C(CC(C)C)C(=O)OC)S(=O)(=O)c2ccccc21 (stereo unspecified) | 3.0 | -0.8 | -3.7 | -7.7 | -13.9 | 0.2 | /
CCOc1cc(/C=C(/C#N)c2nc3ccccc3[nH]2)ccc1OCc1ccc(C(=O)O)o1 | -3.1 | 0.4 | -3.4 | -4.0 | 38.4* | -12.4 | i
Cc1csc(NC(=O)c2cc(-c3ccco3)nc3ccccc23)n1 | -5.0 | 26.8 | -13.6 | 15.6 | -5.5 | 16.9 | /
CC(C)CN(C(=O)COC(=O)c1ccccc1NCc1ccco1)c1c(N)n(Cc2ccccc2)c(=O)[nH]c1=O | -5.5 | 0.0 | -3.7 | -6.7 | 62.9* | 8.8 | i
CCN(CC)CCCN(Cc1cc2cc3c(cc2[nH]c1=O)OCO3)C(=S)NCCCN(C)C | -1.4 | 3.4 | 8.1 | -4.0 | 43.7* | -15.9 | i
CC(C)n1ncc2c(C(=O)NCCOc3ccccc3F)cc(C3CC3)nc21 | 9.1 | -4.4 | 3.5 | -6.3 | 43.6* | 18.0 | i
COC(=O)c1ccc(CSc2ncnc3c2sc2nc(N4CCOCC4)c4c(c23)CCCC4)o1 | 61.7* | 15.8 | 49.6* | 5.3 | i | 14.2 | /
COC(=O)c1ccc2nc(C3CCCCC3)c(Cc3ccccc3OC)n2c1 | -3.6 | / | -2.3 | / | / | / | /
Nc1nonc1-n1nnc(C(=O)N/N=C/c2ccc3c(c2)OCO3)c1CSc1ccccc1 | 5.5 | -2.2 | 0.8 | -3.9 | 42.1* | 3.8 | i
CC(NCc1ccco1)C(=O)N1CCN(c2ccc(F)cc2)CC1 (stereo unspecified) | 2.3 | / | -2.2 | / | / | / | /
Cc1ccc(CNC(=O)CN2c3cccc4cccc(c34)S2(=O)=O)cc1 | -3.3 | -2.4 | -0.9 | -9.8 | 34.1 | 9.9 | /
Cc1cc(=O)oc2cc(NC(=S)NNC(=O)c3c(Cl)cnn3C)ccc12 | -4.7 | -1.7 | -2.9 | -5.7 | 52.3* | 17.5 | i
Cc1cc(Cl)ccc1OCCNC(=S)NC(=O)c1cccnc1 | -4.4 | 1.1 | 3.4 | -0.1 | -6.2 | -27.3 | /
COC(=O)C1C(O)=C(C=Nc2cccc3ccccc23)C(=O)CC1(C)C (stereo unspecified) | -4.9 | -0.5 | -3.8 | 2.7 | 40.5* | 2.9 | +
CCOc1ccc(/C=N/n2c(-c3n[nH]c4c3CCC4)n[nH]c2=S)cc1 | -13.1 | / | -0.2 | / | / | / | /
CC1(CC(=O)N/N=C/c2ccc(-c3ccc(C(=O)O)cc3)o2)OCCO1 | 3.1 | -2.7 | 0.9 | -3.7 | 12.2 | 2.9 | /
O=S1(=O)c2c(cccc2N2CCSCC2)Oc2ccccc2CN1Cc1cn(Cc2cccc(C(F)(F)F)c2)nn1 | -0.1 | / | -1.1 | / | / | / | /
C#CCN1CC(N(C)CCOC(=O)c2occ3ccccc23)CS1(=O)=O (stereo unspecified) | -8.8 | / | -0.8 | / | / | / | /
Cc1ccc(C(=O)CSc2nc3cc(S(=O)(=O)N4CCOCC4)ccc3o2)cc1 | -0.2 | -9.2 | -5.1 | -6.3 | -7.2 | 20.8 | /
COc1ccc(-c2cn3cccnc3n2)cc1NC(=O)C1CCCC1 | -1.0 | -0.2 | 3.3 | -2.9 | 40.2* | 4.8 | i
C=CCN1[C@H](C#N)[C@@H](c2ccc(C#Cc3cccc(OC)c3)cc2)[C@H]1CO | 5.4 | / | 4.9 | / | / | / | /
SMILES | GC-B act | APOBEC3A inh | GC-A act | APOBEC3G inh | Neddylation inh | PfG6PD inh | Neddyl inh conf
CC(C)(C)C(=O)COC(=O)CNC(=O)c1ccc(Oc2ccccc2)cc1 | -1.0 | 1.7 | 42.1* | 2.0 | 4.9 | -3.6 | /
Cc1csc(SCC(=O)Nc2cccc3nsnc23)n1 | 2.2 | 1.9 | 2.5 | -0.1 | 46.1* | 17.6 | /
NNC(=O)c1cccc(S(=O)(=O)Nc2cccc(C(F)(F)F)c2)c1 | -3.2 | 4.6 | -0.5 | 0.1 | -1.6 | -5.2 | /
CN(C)CCCNc1c2c(nc3cc(-c4cccc(F)c4)nn13)CCC2 | -12.0 | 3.7 | -3.6 | -5.4 | 43.0* | 15.6 | i
COc1ccc(C(=O)CCS(=O)(=O)c2ccc(C)cc2)cc1 | -1.8 | -5.0 | 9.3 | -9.5 | -1.0 | 4.2 | /
CS(=O)(=O)c1ccc(Cl)c(NC(=O)COC(=O)CCCN2C(=O)c3cccc4cccc(c34)C2=O)c1 | 7.0 | -0.2 | 3.8 | -7.3 | 50.1* | -13.5 | i
COc1ccc(-c2cc3nc(NCCN4CCCC4)n(C)c(=O)c3s2)cc1OC | -4.1 | / | -1.6 | / | 49.5* | / | +
O=C(CCCCCN1C(=O)C2C3C=CC(C3)C2C1=O)Nc1ccc2ncccc2c1 (stereo unspecified) | -3.1 | / | 3.1 | / | / | / | /
CCCCOC(=O)C1=C(C)N(C)C(=O)NC1c1cc2c(cc1Br)OCO2 (stereo unspecified) | -7.4 | / | -6.3 | / | -13.2 | -7.0 | /
Cn1c(SCc2ccc(C(C)(C)C)cc2)nnc1-c1ccco1 | 10.3 | / | -1.3 | / | / | / | /
O=C(Nc1ccccc1Cl)OC1CC2CC1[C@H]1CCCCN1[C@H]2Cc1ccccc1 (stereo partly specified) | -5.6 | / | -12.3 | / | / | / | /
COc1ccc(-n2nnc3c(SCC(=O)Nc4ccccc4F)ncnc32)cc1 | -3.3 | -7.0 | -7.7 | -5.6 | 42.4* | 4.3 | i
C(#CC1=CCCCC1)CNCc1ccccc1 | 10.2 | / | 0.9 | / | / | / | /
O=C(Nc1nc(-c2nc3ccccc3s2)cs1)c1ccco1 | -4.9 | 0.3 | 0.5 | -6.0 | 4.2 | 16.5 | /
CCN1CCc2nc3sc(C(=O)Nc4cccnc4Cl)c(N)c3cc2C1 | -1.1 | -4.2 | 14.7 | 7.1 | 40.3* | 30.7 | i
C/C=C/c1cnc2c(c1)C(=O)N([C@@H](C)CO)C[C@H](C)[C@@H](CN(C)S(=O)(=O)c1ccc(C)cc1)O2 | -2.6 | / | 2.0 | / | 5.0 | 3.2 | /
CC(=O)OCCCNc1cc(SCc2ccco2)c2nonc2c1[N+](=O)[O-] | -1.1 | 72.4 | 2.3 | 63.4 | -36.2 | 53.8 | /
Cc1c(Cl)cccc1NC(=O)Cn1cccc1 | 4.7 | -2.9 | 2.9 | -4.1 | 7.3 | 8.3 | /
CN(C(=O)c1cccc(NC(=O)Cc2ccc(NC(=O)C3CCN(C(=O)CCc4ccccc4)CC3)cc2)c1)C1CCCC1 | 6.4 | / | 3.4 | / | / | / | /

From PubChem BioAssay
